An excerpt weighted towards active compounds, which were near 1.6% of everything screened.
PrPC TRFRET = inhibitors of human cell surface prion protein PrPC, primary screen, cell-based, TR-FRET; Major prion protein (Homo sapiens), P04156; TR-FRET read-out; inhibition, % at 13.8 µM; hit rate 0.43% among 370,000; AID 720596, 2013; in the data active means inhibition above about 24%; further: 0% = median of the test wells and 100% = reference compound wells
PrP UTR inh = inhibition of PrP 5' UTR reporter expression | AID 488862, 2010 | hit rate 0.35% among 340,000 | inhibition, % (test concentration not listed) | cell-based PrP 5' UTR mRNA reporter, plate reader; in the data active means inhibition above about 52%; further: 0 = median of the neutral control wells
PriA SSB inh = inhibitors of Klebsiella pneumoniae PriA binding to SSB C-terminal tail, primary screen, biochemical, AlphaScreen; PriA–SSB C-terminal tail interaction (Klebsiella pneumoniae); AlphaScreen SSBct-PriA binding, biotinylated peptide; inhibition, % at 33 µM; hit rate 0.6% among 430,000; in the data active means inhibition mostly above about 37%, no sharp cut-off; inactive means mostly below about 20%;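 further: plate controls were negative control peptide for no effect and reference peptide for full effect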
BH1578 lux ind = inducers of Vibrio cholerae quorum light production without autoinducers, primary screen, BH1578 luxS cqsA deficient, single point; V. cholerae BH1578 lux reporter, luminescence, 6 h; activation, % at 18.7 µM; hit rate 0.16% among 350,000; in the data active means activation mostly above about 9.7%, no sharp cut-off
SARS 3CLpro inh = SARS-CoV 3CLpro protease inhibitors, primary screen, biochemical, quenched FRET; recombinant SARS-CoV 3CLpro, quenched FRET peptide cleavage; inhibition, % at 6 µM; hit rate 0.14% among 290,000; AID 1706, 2009; in the data active means inhibition above about 12%
PfHsp40 rescue = rescue of yeast from PfHsp40 toxicity, primary screen, S. cerevisiae, ATP luminescence; S. cerevisiae expressing PfHsp40, growth rescue; growth rescue, % at 12.5 µM; hit rate 0.68% among 340,000; AID 504582, 2011; in the data active means growth rescue above about 28%, passing the limit was not always enough;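 further: yeast W303a lacking pdr1 and pdr3 grown in galactose medium; growth measured after three days at 30 °C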
* marks the source's active call; other numbers are inactive results; i = inactive; nt = no result given.

SMILES	PrPC TRFRET	PrP UTR inh	PriA SSB inh	BH1578 lux ind	SARS 3CLpro inh	PfHsp40 rescue
CC1CCc2c(sc3nc(C4CC4)nc(N4CCN(C(=O)c5ccco5)CC4)c23)C1 (configuration not stated)	16.6	-25.5	-9.4	0.1	-0.3	160.7*
COc1cc(C(=O)Nc2ccc3c(c2)OCCO3)c(-n2cnnn2)cc1OC	3.1	-3.4	-10.2	i	4.7	-0.1
CCOC(=O)N1CCN(C(=O)c2ccc3c(c2)sc2nc(-c4ccc(OC)cc4)cn23)CC1	-1.3	-31.8	7.6	nt	-5.9	0.7
CC(=O)c1ccc(NC(=O)CSc2ccc(-c3ccccn3)nn2)cc1	nt	nt	47.9	nt	nt	nt
Cc1cc(C)c(C#N)c(Sc2nc(C)c([N+](=O)[O-])c(C)c2C#N)n1	1.1	nt	nt	nt	nt	nt
O=C(Cn1nc2c(c1NC(=O)Cc1ccc(F)cc1)CSC2)NC[C@H]1CCCO1	nt	nt	-4.0	nt	nt	nt
O=C(c1ccccc1)N1CCCc2cc(NS(=O)(=O)Cc3ccccc3F)ccc21	nt	nt	-4.0	nt	nt	nt
CCC(C)Sc1nc2c(c(=O)[nH]1)C(c1ccc(C)s1)C1C(=O)CC(C)(C)CC1=N2 (configuration not stated)	nt	nt	-9.0	nt	nt	nt
Cc1ccccc1CSc1nccn1-c1ccccc1	3.8	-21.7	49.5*	i	1.9	0.1
Cc1[nH]c2ccc3ncccc3c2c1C	2.2	-20.7	22.3	0.0	1.2	-0.9
O=C(Nc1ccccc1F)N1CCCSC[C@@H]1CN1CCOCC1	nt	nt	3.0	nt	nt	nt
Cc1ccc(NC(=O)c2oc3ccccc3c2N)cc1C	nt	nt	12.0	nt	nt	nt
CCCNC(=O)c1ccc2nc(N)sc2c1	nt	nt	87.3*	nt	nt	nt
Cc1cc(C(=O)OCC(=O)Nc2ccccc2C#N)c(C)o1	-3.0	-18.4	-4.6	389.9*	nt	-0.6
S=c1nc(C2COc3ccccc3O2)[nH][nH]1 (configuration not stated)	-9.5	-51.2	1.0	-0.2	2.3	-1.8
Cc1cc(Br)ccc1N/C=C(/C#N)c1nc(-c2ccc(Cl)cc2Cl)cs1	nt	nt	2.0	nt	nt	nt
O=C(O)c1ccnc(C(=O)O)c1	-4.7	-2.7	56.9*	i	1.1	-0.4
Cc1c(C(=O)N2CCCC(Cc3nc(-c4ccccc4F)no3)C2)cnn1-c1ccccc1 (configuration not stated)	nt	nt	-10.0	nt	nt	nt
CCCOc1ccc(CN(C)c2ncnc(N)n2)cc1	6.8	-15.9	4.6	i	-4.3	0.0
COc1ccc(-c2nsc(SCC(=O)NC3CCCCC3)n2)cc1	nt	nt	-1.0	nt	nt	nt
C/C(=N\NC(N)=O)c1ccc(Cl)cc1	4.4	-5.7	nt	-0.6	-3.9	0.4
CC(=NNC(=O)c1cc(C)nc2ccccc12)c1ccccn1	nt	nt	94.1*	nt	nt	nt
COc1ccc(/C=C2/SC(=O)N(NS(=O)(=O)c3ccccc3)C2=S)cc1OC	-6.8	-7.2	2.2	i	4.5	35.2*
COc1ccc(-c2sc3ccccc3c2C#Cc2cncn2C)cc1	-12.6	-9.2	-0.8	-0.6	nt	413.8*
CCCN1CCCc2cc(CCNS(=O)(=O)c3ccc(F)cc3F)ccc21	nt	nt	78.5*	nt	nt	nt
O=c1oc2c3c4c(cc2s1)CCCN4CCC3	-8.3	-27.0	51.7*	-0.3	-4.0	1.0
COc1ccc(CC(=O)Nc2cc(C)nn2-c2nc3c(cnn3-c3cccc(C)c3C)c(=O)[nH]2)cc1	nt	nt	60.0*	nt	nt	nt
COC(=O)C1CCN(C2=C(NS(=O)(=O)c3ccc(Cl)cc3)C(=O)c3ccccc3C2=O)CC1	-39.8	-20.5	72.6*	-0.3	0.9	0.2
Nc1cc(C(=O)OCC(=O)NCCC2=CCCCC2)ccc1Cl	-4.8	-8.0	-13.5	-3.2	nt	-0.6
NC(=O)COC(=O)c1ccc(S(=O)(=O)N2CCCCCC2)cc1	-0.7	-15.6	-12.5	-5.0	-1.4	-1.4

Screening results deposited in PubChem by several laboratories.
